Columns and labels:
Assay in all cases: PBM binding z-score (relative to random genomic background probes); higher = stronger binding; sequences stand for … in GC…GCGATTGACAGCGTAGAATGAAGG
[1] = tested on: FXR:RXRa (NR concentration 270 nM, RXRa partner concentration 90 nM)
Outline: (§1)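 On custom Agilent 4×180K arrays, double-stranded probes with 34-nt variable regions carried direct-repeat seeds, single-nucleotide variants, half-site ablations or random human genomic background. Ligand-free nuclear receptor dimers were applied for 1 h, and binding was read with antibodies against each partner (one per run). Binding z-scores come from regression-normalized fluorescence, with the random background probes as reference.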

[2] = tested on: LXRa:RXRa (NR concentration 270 nM, RXRa partner concentration 90 nM)
Outline: as §1

[3] = tested on: LXRa homodimer (NR concentration 270 nM)
Outline: as §1

[4] = tested on: LXRb:RXRa (NR concentration 270 nM, RXRa partner concentration 90 nM)
Outline: as §1

[5] = tested on: PPARa:RXRa (NR concentration 270 nM, RXRa partner concentration 90 nM)
Outline: as §1

[6] = tested on: PPARg:RXRa (NR concentration 180 nM, RXRa partner concentration 90 nM)
Outline: as §1

[7] = tested on: PPARg:RXRa 270nM:90nM, anti-RXR (NR concentration 270 nM, RXRa partner concentration 90 nM)
Outline: as §1

[8] = tested on: PPARg:RXRa 30nM:10nM, anti-RXR (NR concentration 30 nM, RXRa partner concentration 10 nM)
Outline: as §1

[9] = tested on: PPARg:RXRa 90nM:30nM, anti-RXR (NR concentration 90 nM, RXRa partner concentration 30 nM)
Outline: as §1

Sequence | PBM binding z-score [1] | PBM binding z-score [2] | PBM binding z-score [3] | PBM binding z-score [4] | PBM binding z-score [5] | PBM binding z-score [6] | PBM binding z-score [7] | PBM binding z-score [8] | PBM binding z-score [9]
CCGAGTTGGTTACGAGGGGGCATTCAGTGCGAAT | 1.35 | 3.69 | 1.21 | 4.27 | 2.31 | -0.0841 | 0.784 | -0.706 | 0.481
TCGAGTAGGTTACGGGGGCACTCAGGGATGAAGA | 2.26 | 2.67 | 0.365 | 4.7 | 4.43 | 6.44 | 6.05 | 3.54 | 5.14
TGGAGTAGGTTACGGGGGCATTCAGGGATGAAGA | 3.28 | 3.37 | 1.38 | 5.17 | 4.73 | 7.46 | 6.49 | 4.07 | 5.66
TCGAGTAGGTTACTGGGGCATTCAGGGATGAAGA | 0.441 | 0.372 | -0.186 | 0.462 | 3.51 | 4.99 | 4.53 | 2.29 | 3.46
CCGCGTAGGTTACGAGGGGGCATTCAGTGCGAAT | 2.11 | 7.21 | 1.61 | 6.37 | 3.17 | 0.847 | 2.86 | 0.411 | 2.18
CTATGTAGGTTAAGGGGGTCATTCAATTTGAAAG | 5.04 | 4.74 | 2.45 | 6.26 | 6.18 | 8.92 | 7.74 | 5.91 | 8.06
CTATGTAGGATAAGGGGGTCATTCAGTTTGAAAG | 4.36 | 4.48 | 2.61 | 5.97 | 5.61 | 5.71 | 5.95 | 3.41 | 5.43
CTATCTAGGTTAAGGGGGTCATTCAGTTTGAAAG | 5.03 | 4.71 | 2.63 | 6.25 | 5.95 | 8.5 | 7.76 | 6.25 | 7.89
TCGAGTAGGTTACGGGCGCATTCAGGGATGAAGA | 0.124 | 0.321 | -0.293 | -0.159 | 1.4 | 1.17 | 1.62 | 1.11 | 1.36
CCGAGTACGTTACGAGGGGGCATTCAGTGCGAAT | 1.3 | 3.11 | 0.927 | 4.03 | 2.23 | 0.00178 | 0.968 | -0.231 | 0.521
TCGAGTAGGTTACGGGGGAATTCAGGGATGAAGA | 0.979 | 1.58 | 0.0777 | 2.86 | 2.8 | 3.75 | 4.02 | 2.24 | 3.53
CTAGGTAGGTTAAGGGGGTCATTCAGTTTGAAAG | 4.79 | 4.89 | 2.54 | 6.08 | 5.56 | 6.17 | 6.57 | 3.72 | 5.95
CCGAGTAGATTACGAGGGGGCATTCAGTGCGAAT | 0.841 | 2.24 | 0.791 | 3.36 | 1.75 | 0.167 | 0.849 | 0.0804 | 0.742
CCGAGTAGGTTACGAGGGGGCTTTCAGTGCGAAT | 1.47 | 3.54 | 0.44 | 4.05 | 2.66 | 1.29 | 2.7 | 0.558 | 1.82
CTATTTAGGTTAAGGGGGTCATTCAGTTTGAAAG | 4.85 | 4.88 | 2.76 | 6.33 | 5.72 | 7.22 | 7.14 | 4.74 | 6.89
TCTAGTAGGTTACGGGGGCATTCAGGGATGAAGA | 3.33 | 3.71 | 1.27 | 5.76 | 4.95 | 8 | 6.8 | 5.71 | 6.87
TCGAGTAGGCTACGGGGGCATTCAGGGATGAAGA | 1.68 | 1.1 | -0.259 | 3.17 | 2.56 | 1.6 | 2.51 | 1.38 | 1.8
CCGAGTAGGGTACGAGGGGGCATTCAGTGCGAAT | 1.83 | 4.84 | 0.674 | 4.44 | 2.53 | 0.709 | 1.58 | 0.0374 | 1.17
TCGAGTAGGTTAGGGGGGCATTCAGGGATGAAGA | 3.28 | 3.15 | 1.42 | 5.64 | 3.3 | 5.66 | 4.97 | 3.63 | 5.01
CAATGTAGGTTAAGGGGGTCATTCAGTTTGAAAG | 3.39 | 5.38 | 3.82 | 6.46 | 6.05 | 8.91 | 8.13 | 6.58 | 8.44
CCGAGTAGGTTACGAGGGGGCATACAGTGCGAAT | 2.06 | 6.92 | 1.29 | 6.04 | 3.52 | 2.73 | 3.69 | 1.1 | 2.54
TCGAGAAGGTTACGGGGGCATTCAGGGATGAAGA | 4.57 | 4.21 | 0.687 | 5.72 | 5.32 | 6.1 | 5.94 | 4.28 | 5.29
TCGAGTAGGTTTCGGGGGCATTCAGGGATGAAGA | 2.38 | 2.27 | 0.973 | 4.48 | 2.96 | 1.4 | 2.99 | 2.29 | 2.8
CCGAGTAGGTTACAAGGGGGCATTCAGTGCGAAT | 2.05 | 7.37 | 2.35 | 6.52 | 3.41 | 2.25 | 3.68 | 0.773 | 2.98
CCGAGTAGGTAACGAGGGGGCATTCAGTGCGAAT | 1.91 | 5.77 | 0.734 | 4.7 | 2.83 | 1.05 | 2.41 | 0.082 | 1.9
CTATGTAGGTTAAGGTGGTCATTCAGTTTGAAAG | 1.04 | 1.15 | 0.413 | 1.09 | 3.64 | 5.35 | 4.98 | 2.07 | 4.28

Sequence | PBM binding z-score [1] | PBM binding z-score [2] | PBM binding z-score [3] | PBM binding z-score [4] | PBM binding z-score [5] | PBM binding z-score [6] | PBM binding z-score [7] | PBM binding z-score [8] | PBM binding z-score [9]
TCGAGTAGGTTACGTGGGCATTCAGGGATGAAGA | -0.0639 | 0.328 | -0.386 | 0.112 | 1.25 | 0.953 | 1.36 | 1.14 | 1.11
CTATGTAGGGTAAGGGGGTCATTCAGTTTGAAAG | 5.03 | 4.71 | 2.41 | 6.36 | 6.11 | 8.15 | 7.52 | 5 | 7.42
CCATGTAGGTTAAGGGGGTCATTCAGTTTGAAAG | 4.98 | 4.71 | 3.76 | 6.22 | 5.88 | 7.38 | 7.13 | 4.55 | 6.52
TCGAGTAGATTACGGGGGCATTCAGGGATGAAGA | 1.41 | 1.87 | 0.702 | 4.05 | 2.53 | 1.06 | 2.64 | 2.04 | 2.12
CCGAGTAGGTTACGAGGGGGCATTTAGTGCGAAT | 2.43 | 7.16 | 1.74 | 6.59 | 3.54 | 1.87 | 3.44 | 1.22 | 2.89
CTATGTAGGTTAAGTGGGTCATTCAGTTTGAAAG | 1.59 | 2.35 | 0.645 | 2.29 | 4.58 | 5.98 | 5.61 | 2.89 | 4.9
CCGACTAGGTTACGAGGGGGCATTCAGTGCGAAT | 2.03 | 6.99 | 1.82 | 6.19 | 3.16 | 2.68 | 3.48 | 1.66 | 2.47
TCGAGTGGGTTACGGGGGCATTCAGGGATGAAGA | 2.78 | 3.03 | 1.26 | 5.08 | 4.26 | 5.66 | 5.53 | 3.59 | 4.84
CCGGGTAGGTTACGAGGGGGCATTCAGTGCGAAT | 2.48 | 7.2 | 1.5 | 6.39 | 3.54 | 1.6 | 2.96 | 1.05 | 2.49
CCTAGTAGGTTACGAGGGGGCATTCAGTGCGAAT | 3.31 | 7.55 | 1.8 | 6.51 | 4.13 | 5.11 | 5.4 | 2.24 | 4.28
TCGAGTAGGTTACGGAGGCATTCAGGGATGAAGA | 0.282 | 0.497 | -0.597 | 0.121 | 1.57 | 1.39 | 1.81 | 1.08 | 1.75
CCGAGTAGGTTACGAGGGGGGATTCAGTGCGAAT | 2.34 | 3.82 | 0.79 | 5.43 | 2.99 | 2.52 | 3.71 | 1.57 | 3.4
CCGAGTAGGTTACGAGGGGGCATTCCGTGCGAAT | 2.81 | 7.17 | 1.62 | 6.21 | 3.36 | 1.77 | 2.96 | 0.628 | 1.69
TCGAGTAGGTTACGGGGGCATGCAGGGATGAAGA | 2.17 | 2.53 | 0.37 | 4.94 | 4.27 | 6.15 | 5.69 | 3.6 | 4.99
CTATGTAAGTTAAGGGGGTCATTCAGTTTGAAAG | 4.5 | 4.34 | 2.4 | 6.24 | 5.31 | 3.92 | 5.21 | 2.84 | 4.55
CCGAGTAGGTTACGAGGGCGCATTCAGTGCGAAT | 0.0416 | 1.77 | -0.35 | 0.425 | 1.72 | 2.6 | 2.55 | -0.0123 | 1.62
CCGAGTATGTTACGAGGGGGCATTCAGTGCGAAT | 1.03 | 4.44 | 0.955 | 3.9 | 2.28 | 0.244 | 1.45 | 0.332 | 1.29
CCGAGTAGGCTACGAGGGGGCATTCAGTGCGAAT | 0.473 | 3.15 | 0.222 | 3.4 | 1.72 | 0.0175 | 1.1 | -0.389 | 0.48
TCGAGTAGGTTACGGGGGCATTCAAGGATGAAGA | 2.72 | 3.01 | 0.487 | 4.72 | 4.27 | 6.08 | 5.8 | 3.65 | 4.94
CTATGTAGGTTGAGGGGGTCATTCAGTTTGAAAG | 4.59 | 4.82 | 2 | 6.24 | 5.54 | 4.5 | 5.93 | 2.9 | 5.21
TTGAGTAGGTTACGGGGGCATTCAGGGATGAAGA | 3.06 | 3.3 | 1.18 | 5.2 | 4.63 | 7.11 | 6.44 | 4.81 | 5.83
CTATGTAGGTTAAGGGGGTCACTCAGTTTGAAAG | 4.57 | 4.36 | 1.65 | 5.87 | 5.91 | 8.64 | 7.98 | 6.23 | 8.19
TCGAGTAGGTTACAGGGGCATTCAGGGATGAAGA | 0.886 | 1.08 | 0.219 | 1.68 | 2.44 | 2.7 | 2.87 | 1.73 | 2.71
CTATGTAGGTTAAGGGGGTCGTTCAGTTTGAAAG | 2.32 | 2.72 | 0.932 | 5.37 | 5.33 | 7.56 | 7.03 | 4.96 | 6.85
CTAAGTAGGTTAAGGGGGTCATTCAGTTTGAAAG | 5.01 | 4.96 | 3.1 | 6.08 | 6.01 | 8.37 | 7.83 | 6.33 | 8.16
CCGAGTAAGTTACGAGGGGGCATTCAGTGCGAAT | 0.776 | 3.84 | 0.71 | 3.69 | 1.99 | -0.0159 | 1.15 | 0.0165 | 0.85

Source: the supplement of paper PMC6555819
